Reference: PubChem BioAssay (NCI)
Compounds without any hit were thinned out: in the full panel of roughly 83,000, 20% have a hit.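 Treatment: one concentration, 48 hours, 96-well format. Scoring: percent growth, with anything below 10 considered active.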 Activity calls are given as the source filed them.

Legend:
Experiment in all cases: NCI-60 one-dose screen, 48 h (100 = growth as untreated, 0 = no growth, -100 = all killed)
Conditions in all cases: 10 µM unless noted
NCI-H23 lung = system: NCI-H23 lung
NCI-H226 lung = system: NCI-H226 lung
NCI-H322M lung = system: NCI-H322M lung
HOP-62 NSCLC = system: HOP-62 NSCLC
NCI-H460 lung = system: NCI-H460 lung
HOP-92 NSCLC = system: HOP-92 NSCLC
NCI-H522 lung = system: NCI-H522 lung
A549/ATCC NSCLC = system: A549/ATCC NSCLC
786-0 renal = system: 786-0 renal
COLO 205 colon = system: COLO 205 colon
DU-145 prostate = system: DU-145 prostate
K-562 leukemia = system: K-562 leukemia
MALME-3M melanoma = system: MALME-3M melanoma
MDA-MB-231 breast = system: MDA-MB-231 breast
RXF 393 renal = system: RXF 393 renal
SF-268 CNS = system: SF-268 CNS
SF-295 CNS = system: SF-295 CNS
SF-539 CNS = system: SF-539 CNS
UACC-257 melanoma = system: UACC-257 melanoma
M14 melanoma = system: M14 melanoma

Measured: growth

COc1cccc(NC(=O)c2cccc(C3CCc4c(cc(OC)c(OC)c4OC)O3)c2)c1 (stereo not given)
inactive: NCI-H23 lung 73.9% | NCI-H226 lung 53.7% | NCI-H322M lung 54.2% | HOP-62 NSCLC 85.2% | NCI-H460 lung 84% | HOP-92 NSCLC 26.3% | NCI-H522 lung 53.1% | A549/ATCC NSCLC 70.8% | 786-0 renal 86.6% | COLO 205 colon 80.2% | DU-145 prostate 79.6% | K-562 leukemia 35.6% | MALME-3M melanoma 72.7% | MDA-MB-231 breast 32.2% | RXF 393 renal 88.9% | SF-268 CNS 91.2% | SF-295 CNS 70.9% | SF-539 CNS 92% | UACC-257 melanoma 78.1% | M14 melanoma 56.9%

FC(F)(F)c1[nH]ncc1-c1nc2c(N3CCCCC3)cc3[nH]ncc3c2c2c1CCCC2
inactive: DU-145 prostate 10.2% | K-562 leukemia 14.1%
active: NCI-H23 lung -9.72% | NCI-H226 lung 2.93% | NCI-H322M lung -2.53% | HOP-62 NSCLC -8.3% | NCI-H460 lung 3.42% | HOP-92 NSCLC -10.2% | NCI-H522 lung -28.4% | A549/ATCC NSCLC 5.13% | 786-0 renal -1.84% | COLO 205 colon -33.7% | MALME-3M melanoma 0.904% | MDA-MB-231 breast 3.41% | RXF 393 renal -92% | SF-268 CNS -11.7% | SF-295 CNS 7.04% | SF-539 CNS -72.2% | UACC-257 melanoma 0.68% | M14 melanoma 2%

COc1ccc2cc(-c3ccc(-c4ccc(C(=N)N)s4)s3)ccc2c1
active: NCI-H23 lung 0.368% | HOP-62 NSCLC -8.34% | NCI-H460 lung -59.8% | NCI-H522 lung -46.7% | A549/ATCC NSCLC -18.9% | 786-0 renal -53.6% | COLO 205 colon -4.44% | DU-145 prostate -67.2% | K-562 leukemia -42.8% | MDA-MB-231 breast -15.2% | RXF 393 renal -25.9% | SF-268 CNS -33.9%
inactive: NCI-H226 lung 97% | NCI-H322M lung 22.6% | HOP-92 NSCLC 65.5% | MALME-3M melanoma 101% | SF-295 CNS 86% | SF-539 CNS 89.5% | UACC-257 melanoma 62.8% | M14 melanoma 36.2%

O=C1OCC2=C1C(c1cccc(F)c1)c1cc3c(cc1N2CCO)OCO3 (stereo not given)
active: COLO 205 colon 7.08% | K-562 leukemia 9.79% | SF-295 CNS 1.9% | SF-539 CNS 2.82%
inactive: NCI-H23 lung 33.4% | NCI-H226 lung 67.6% | NCI-H322M lung 51.2% | HOP-62 NSCLC 32% | NCI-H460 lung 14.2% | HOP-92 NSCLC 34.6% | NCI-H522 lung 12.5% | A549/ATCC NSCLC 43% | 786-0 renal 24.5% | DU-145 prostate 30.5% | MALME-3M melanoma 52.7% | MDA-MB-231 breast 49.9% | RXF 393 renal 32.6% | SF-268 CNS 38.7% | UACC-257 melanoma 75.5% | M14 melanoma 12.6%

O=C1/C(=C/c2ccc(Br)cc2)COc2ccc(O)c(O)c21
active: HOP-62 NSCLC -24.5% | HOP-92 NSCLC -33.4% | NCI-H522 lung -70.4% | 786-0 renal -70.4% | DU-145 prostate 6.06% | K-562 leukemia 5.3% | MALME-3M melanoma -17.2% | MDA-MB-231 breast -4.69% | RXF 393 renal -49.2% | SF-268 CNS -36.7% | SF-539 CNS -94.2% | UACC-257 melanoma 9.86% | M14 melanoma 9.59%
inactive: NCI-H23 lung 18.3% | NCI-H226 lung 71% | NCI-H322M lung 30.7% | NCI-H460 lung 12% | A549/ATCC NSCLC 20.6% | COLO 205 colon 15.4% | SF-295 CNS 57.6%

O=c1[nH]c(-c2ccc(Cl)cc2)cn1-c1ccc(-n2cc(-c3ccc(Cl)cc3)[nH]c2=O)cc1
inactive: NCI-H23 lung 95.9% | NCI-H226 lung 91.1% | NCI-H322M lung 115% | HOP-62 NSCLC 99.8% | NCI-H460 lung 115% | HOP-92 NSCLC 99.1% | NCI-H522 lung 112% | A549/ATCC NSCLC 93.4% | 786-0 renal 96.4% | COLO 205 colon 111% | DU-145 prostate 108% | K-562 leukemia 113% | MALME-3M melanoma 97.9% | MDA-MB-231 breast 94.7% | RXF 393 renal 113% | SF-268 CNS 109% | SF-295 CNS 101% | SF-539 CNS 104% | UACC-257 melanoma 101% | M14 melanoma 99.2%

CN1CCN(CCCOC(=O)c2c3c(n4ccccc24)C(=O)c2ncccc2C3=O)CC1
active: NCI-H23 lung -30.6% | HOP-62 NSCLC -34.9% | NCI-H460 lung -15.1% | NCI-H522 lung -87.1% | A549/ATCC NSCLC -47.9% | 786-0 renal 1.4% | COLO 205 colon -93.2% | DU-145 prostate -66.5% | K-562 leukemia -30.4% | MALME-3M melanoma -59.7% | RXF 393 renal -2.1% | SF-268 CNS 5.69% | SF-295 CNS -5.73% | SF-539 CNS -13.1% | UACC-257 melanoma -34.2% | M14 melanoma -86.1%
inactive: NCI-H226 lung 15.7% | NCI-H322M lung 28.5% | HOP-92 NSCLC 14.8% | MDA-MB-231 breast 20%

CCCCCCCCn1ccc2cc(NC(=O)Cn3cc(CN4CCN(CC)CC4)nn3)ccc21
active: COLO 205 colon -70.2% | K-562 leukemia 3.41% | MALME-3M melanoma -11.1% | M14 melanoma -64.3%
inactive: NCI-H23 lung 105% | NCI-H226 lung 98.3% | NCI-H322M lung 78.3% | HOP-62 NSCLC 89.8% | NCI-H460 lung 13.8% | HOP-92 NSCLC 54.7% | NCI-H522 lung 86.9% | A549/ATCC NSCLC 64% | 786-0 renal 57.9% | DU-145 prostate 90.6% | MDA-MB-231 breast 45.8% | RXF 393 renal 67.7% | SF-268 CNS 76.7% | SF-295 CNS 13.7% | SF-539 CNS 82.7% | UACC-257 melanoma 79.4%

N#C/C(=C\c1ccc(Br)cc1)c1cc2ccccc2[nH]1
inactive: NCI-H23 lung 92.1% | NCI-H226 lung 92.7% | NCI-H322M lung 91.6% | HOP-62 NSCLC 86.3% | NCI-H460 lung 96.1% | HOP-92 NSCLC 70.4% | NCI-H522 lung 85% | A549/ATCC NSCLC 101% | 786-0 renal 93.3% | COLO 205 colon 105% | DU-145 prostate 104% | K-562 leukemia 86.4% | MALME-3M melanoma 99.3% | MDA-MB-231 breast 79.5% | RXF 393 renal 115% | SF-268 CNS 102% | SF-295 CNS 95.6% | SF-539 CNS 93.3% | UACC-257 melanoma 100% | M14 melanoma 101%

COc1cc(C2=NN(C(C)=O)C(c3ccc(N(C)C)cc3)C2)cc(OC)c1OC (stereo not given)
inactive: NCI-H23 lung 88.8% | NCI-H226 lung 97.8% | NCI-H322M lung 82.7% | HOP-62 NSCLC 83.9% | NCI-H460 lung 107% | HOP-92 NSCLC 79.7% | NCI-H522 lung 72.4% | A549/ATCC NSCLC 90.6% | 786-0 renal 79.7% | COLO 205 colon 108% | DU-145 prostate 103% | K-562 leukemia 81.7% | MALME-3M melanoma 87.3% | MDA-MB-231 breast 74.1% | RXF 393 renal 103% | SF-268 CNS 105% | SF-295 CNS 95.1% | SF-539 CNS 91.5% | UACC-257 melanoma 76.7% | M14 melanoma 95%

COc1ccc(NC(=O)c2sc3nc4c(cc3c2N)CCCC4)cc1
active: NCI-H522 lung -20.7% | K-562 leukemia 6.99% | RXF 393 renal -4.44% | SF-295 CNS 8.64% | SF-539 CNS 3.47%
inactive: NCI-H23 lung 28% | NCI-H226 lung 50.6% | NCI-H322M lung 53.1% | HOP-62 NSCLC 34.5% | NCI-H460 lung 18.7% | HOP-92 NSCLC 47.3% | A549/ATCC NSCLC 30% | 786-0 renal 38.6% | COLO 205 colon 14% | DU-145 prostate 11.5% | MALME-3M melanoma 54.8% | MDA-MB-231 breast 49.2% | SF-268 CNS 58.8% | UACC-257 melanoma 53% | M14 melanoma 18.3%

Cn1cc(-c2csc(-c3cn(C)c4ccc(Br)cc34)n2)c2cnccc21
active: NCI-H23 lung -28.7% | NCI-H322M lung -32.6% | HOP-62 NSCLC -79% | NCI-H460 lung -76.4% | HOP-92 NSCLC -90.9% | NCI-H522 lung -67.5% | A549/ATCC NSCLC -75.1% | 786-0 renal -92.4% | COLO 205 colon -77.8% | DU-145 prostate -88.6% | K-562 leukemia -67% | MALME-3M melanoma -91.3% | MDA-MB-231 breast -84.7% | RXF 393 renal -87.2% | SF-268 CNS -73.8% | SF-295 CNS -78.2% | SF-539 CNS -93.1% | UACC-257 melanoma -23.2% | M14 melanoma -80.4%
inactive: NCI-H226 lung 102%

Cc1cc(N2CCCCC2)nc(N2CCN(CC(=O)Nc3ccc4c(ccn4Cc4ccccc4)c3)CC2)n1
inactive: NCI-H23 lung 59.2% | NCI-H226 lung 65.1% | NCI-H322M lung 83% | HOP-62 NSCLC 67.1% | NCI-H460 lung 56.5% | HOP-92 NSCLC 23.6% | NCI-H522 lung 65.1% | A549/ATCC NSCLC 49.2% | 786-0 renal 68.6% | COLO 205 colon 48.2% | DU-145 prostate 79.6% | K-562 leukemia 35.4% | MALME-3M melanoma 70.4% | MDA-MB-231 breast 64.3% | RXF 393 renal 36.2% | SF-268 CNS 80.5% | SF-295 CNS 42.9% | SF-539 CNS 80.3% | UACC-257 melanoma 71% | M14 melanoma 50.9%

C(/C=C/c1ccccc1)=Nc1ccc(CCc2ccc(N=C/C=C/c3ccccc3)cc2)cc1
inactive: NCI-H23 lung 85.2% | NCI-H226 lung 95.9% | NCI-H322M lung 97.6% | HOP-62 NSCLC 98.2% | NCI-H460 lung 54.8% | HOP-92 NSCLC 107% | NCI-H522 lung 76.6% | A549/ATCC NSCLC 104% | 786-0 renal 106% | COLO 205 colon 101% | DU-145 prostate 25.6% | K-562 leukemia 78.3% | MALME-3M melanoma 115% | MDA-MB-231 breast 92% | RXF 393 renal 83.8% | SF-268 CNS 104% | SF-295 CNS 73.3% | SF-539 CNS 108% | UACC-257 melanoma 97.9% | M14 melanoma 89.9%

Cn1ccnc1C(=O)/C=C/c1ccc(C(=O)Nc2ccc(F)cc2)cc1
active: HOP-62 NSCLC 5.2% | NCI-H460 lung -44.5% | NCI-H522 lung 7.55% | 786-0 renal -35.2% | K-562 leukemia 4.37% | RXF 393 renal 5.96% | SF-295 CNS 6.55% | SF-539 CNS -40.1%
inactive: NCI-H23 lung 15.9% | NCI-H226 lung 13.8% | NCI-H322M lung 11% | HOP-92 NSCLC 11.1% | A549/ATCC NSCLC 10.8% | COLO 205 colon 25.8% | DU-145 prostate 19.9% | MALME-3M melanoma 66.4% | MDA-MB-231 breast 18.7% | SF-268 CNS 14.4% | UACC-257 melanoma 62.2% | M14 melanoma 17.6%
